Test results published in PubChem BioAssay (NCI).
Compounds without any hit were thinned out: in the full panel of roughly 83,000, 20% have a hit.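 Single-dose data. Exposure time 48 hours. Values below 10 considered active.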 Values without a mark were called inactive.

The compounds below were run on NCI-H322M lung (assay: NCI-60 one-dose screen, 48 h (100 = growth as untreated, 0 = no growth, -100 = all killed)). Conditions: 10 µM unless noted.

Point of comparison: CC(C)(C)c1ccc(/C=C/C(=O)Nc2ccc(O)cc2)cc1, growth 78%. Against it:
- CCN(CC)CCCC(C)Nc1c2ccc(Cl)cc2nc2ccc(O)cc12 (stereo unspecified) — lower, 38%
- Cc1ccc(-c2cc3c(cc2O)C2CCCCC2(N2CCOCC2)O3)cc1 (stereo unspecified) — higher, 101%
- CNC(=O)NCC1OC(n2cnc3c(NC(=O)Nc4ccccc4)ncnc32)C(O[Si](C)(C)C(C)(C)C)C1CC(=O)N(C)OC (stereo unspecified) — higher, 78.8%
- COc1cc(/C=C/C(=O)c2cccc(-n3cc(-c4ccccc4)[nH]c3=O)c2)ccc1O — higher, 85.4%
- CC(=O)OC1CCC2(C)C(=CC3C4CCC(=O)C4(C)CCC32)C1 (stereo unspecified) — higher, 113%
- O=C(Nc1ccccc1-c1nc2ccccc2c(=O)[nH]1)c1cc2ccccc2[nH]1 — higher, 84.2%
- CC(=O)OC[C@H]1OC(Sc2sc(C(=O)c3ccc(Br)cc3)c(N)c2-c2nc3ccccc3s2)[C@H](OC(C)=O)[C@@H](OC(C)=O)[C@@H]1OC(C)=O (stereo partly specified) — higher, 83.5%
- O=C(COc1ccc(/C=C2\Oc3ccccc3C2=O)cc1)c1ccc(Cl)cc1 — higher, 126%
- C=CC(=O)Nc1cccc(Oc2nccc(Nc3nnc(C4CC4)s3)n2)c1 — higher, 105%
- O=C(NC(CSSCC(NC(=O)c1ccccc1)C(=O)O)C(=O)O)c1ccccc1 (stereo unspecified) — higher, 103%
- CCOc1c(C#N)nnc2c(C#N)c(NC(=O)c3ccccc3)nn12 — higher, 95%
- COc1ccc(N=C(c2ccccc2)C2C(=O)c3ccccc3C2=O)cc1 — higher, 105%
- COc1ccc(-c2nc(SCCC(C)C)nc(N/N=C\c3ccccc3O)c2C#N)cc1 — higher, 82.7%
- CN(Cc1cnc2nc(N)nc(N)c2n1)c1ccc(C(=O)N[C@@H](CCc2nn[nH]n2)c2nn[nH]n2)cc1 — lower, 66%
- C[C@]12CC[C@@H]3c4cc(OC(F)F)c(O)cc4CC[C@H]3[C@@H]1CC[C@@H]2OS(N)(=O)=O — lower, 45.4%
- C[C@H](NC(=O)[C@@H]1CSSC[C@@H](NC(=O)c2nc3ccccc3cc2O)C(=O)NCC(=O)N1C)c1ccccc1 — lower, 76.7%
- C=CCOC1=CC(=O)c2ccccc2C1=O — higher, 91.6%
- O=C(NCCc1ccc(O)c(O)c1)C12CC3CC(CC(C3)C1)C2 — higher, 114%
- COc1ccc2c(c1)O/C(=C\c1cccc(OCC(=O)Nc3nc4ccccc4s3)c1)C2=O — higher, 106%
- Cn1c(=O)c2c(nc(Cl)n2CCl)n(C)c1=O — higher, 103%
- Cc1cc(C)c2c(-c3nnc(N)s3)cc(=O)oc2c1 — higher, 99%
- O=c1[nH][n+](-c2ccc(Cl)cc2)no1 — lower, 75.6%
- COC1=CC(=O)C[C@@H](C)[C@]12Oc1c(Cl)c(OC)cc(OC)c1C2=O — higher, 105%
- Cc1cc(Cl)nc(NCc2cc(Nc3ccnc4cc(Cl)ccc34)ccc2F)n1 — higher, 79.6%
- c1ccc2c(c1)nc(CN1CCOCC1)n1cc(N3CCCC3)nc21 — higher, 103%
- O=Cc1c[nH]c2ccc(-c3csc4ccccc34)cc12 — higher, 83.2%
- N#C/C(=C\c1ccc2c(c1)OCO2)n1nnc2cc(F)c(F)cc21 — higher, 86.2%
- N#Cc1c(N2CCNCC2)nc2sc3cc(Cl)c(Cl)cc3n2c1=N — higher, 107%
- CN(C)c1ccc(-c2cc(-c3ccc(Nc4nc(Nc5ccc(Cl)cc5)nc(Nc5ccc(Cl)cc5)n4)cc3)no2)cc1 — lower, 65.2%
- CNc1ccc(NC)c2c1C(=O)c1ccccc1C2=O — higher, 84%
- NC(=N\N=C/c1ccccc1[N+](=O)[O-])/C(N)=N\N=C/c1ccccc1[N+](=O)[O-] — higher, 146%
- COc1cc(/C=C/C(=O)c2ccc(Nc3nc(Nc4ccc(F)cc4)nc(Nc4ccc(Cl)cc4)n3)cc2)cc(OC)c1OC — higher, 99.6%
- Cc1cc(NCc2cc(Nc3ccnc4cc(Cl)ccc34)ccc2F)nc(Cl)n1 — lower, 71.9%
- COc1cc(CCC[P+](c2ccccc2)(c2ccccc2)c2ccccc2)cc2c1OCO2 — higher, 79.4%
- CC(=O)C(C)Cc1cc2c(cc1C)C(C)(C)CCC2(C)C (stereo unspecified) — higher, 97.8%
- CCCCCc1nc2c(c3c1CCCC3)CCCC2 — higher, 78.3%

C#Cc1cccc(NC(=O)c2ccc(NC(=O)CCl)cc2)c1 gave a growth of 86.6% [8.25 µM].

What follows are compounds tested on HOP-62 NSCLC in the same assay as above. Conditions: 10 µM unless noted.

Point of comparison: CCOc1c(C#N)nnc2c(C#N)c(NC(=O)c3ccccc3)nn12, growth 96.6%. Against it:
- CCN(CC)CCCC(C)Nc1c2ccc(Cl)cc2nc2ccc(O)cc12 (stereo unspecified) — lower, 42.1%
- Cc1ccc(-c2cc3c(cc2O)C2CCCCC2(N2CCOCC2)O3)cc1 (stereo unspecified) — higher, 110%
- CNC(=O)NCC1OC(n2cnc3c(NC(=O)Nc4ccccc4)ncnc32)C(O[Si](C)(C)C(C)(C)C)C1CC(=O)N(C)OC (stereo unspecified) — lower, 60.3%
- COc1cc(/C=C/C(=O)c2cccc(-n3cc(-c4ccccc4)[nH]c3=O)c2)ccc1O — higher, 129%
- CC(=O)OC1CCC2(C)C(=CC3C4CCC(=O)C4(C)CCC32)C1 (stereo unspecified) — higher, 111%
- O=C(Nc1ccccc1-c1nc2ccccc2c(=O)[nH]1)c1cc2ccccc2[nH]1 — lower, 71.6%
- CC(=O)OC[C@H]1OC(Sc2sc(C(=O)c3ccc(Br)cc3)c(N)c2-c2nc3ccccc3s2)[C@H](OC(C)=O)[C@@H](OC(C)=O)[C@@H]1OC(C)=O (stereo partly specified) — lower, 63.8%
- O=C(COc1ccc(/C=C2\Oc3ccccc3C2=O)cc1)c1ccc(Cl)cc1 — lower, 91.1%
- C=CC(=O)Nc1cccc(Oc2nccc(Nc3nnc(C4CC4)s3)n2)c1 — higher, 110%
- O=C(NC(CSSCC(NC(=O)c1ccccc1)C(=O)O)C(=O)O)c1ccccc1 (stereo unspecified) — lower, 95.6%
- CC(C)(C)c1ccc(/C=C/C(=O)Nc2ccc(O)cc2)cc1 — lower, 52.2%
- COc1ccc(N=C(c2ccccc2)C2C(=O)c3ccccc3C2=O)cc1 — higher, 97%
- COc1ccc(-c2nc(SCCC(C)C)nc(N/N=C\c3ccccc3O)c2C#N)cc1 — lower, 92.5%
- CN(Cc1cnc2nc(N)nc(N)c2n1)c1ccc(C(=O)N[C@@H](CCc2nn[nH]n2)c2nn[nH]n2)cc1 — lower, 32.7%
- C[C@]12CC[C@@H]3c4cc(OC(F)F)c(O)cc4CC[C@H]3[C@@H]1CC[C@@H]2OS(N)(=O)=O — lower, 43.3%
- C[C@H](NC(=O)[C@@H]1CSSC[C@@H](NC(=O)c2nc3ccccc3cc2O)C(=O)NCC(=O)N1C)c1ccccc1 — lower, 66.6%
- C=CCOC1=CC(=O)c2ccccc2C1=O — lower, 95.6%
- O=C(NCCc1ccc(O)c(O)c1)C12CC3CC(CC(C3)C1)C2 — lower, 74.3%
- COc1ccc2c(c1)O/C(=C\c1cccc(OCC(=O)Nc3nc4ccccc4s3)c1)C2=O — higher, 115%
- Cn1c(=O)c2c(nc(Cl)n2CCl)n(C)c1=O — higher, 115%
- Cc1cc(C)c2c(-c3nnc(N)s3)cc(=O)oc2c1 — higher, 111%
- O=c1[nH][n+](-c2ccc(Cl)cc2)no1 — lower, 82.7%
- COC1=CC(=O)C[C@@H](C)[C@]12Oc1c(Cl)c(OC)cc(OC)c1C2=O — lower, 88.3%
- Cc1cc(Cl)nc(NCc2cc(Nc3ccnc4cc(Cl)ccc34)ccc2F)n1 — lower, 76.7%
- c1ccc2c(c1)nc(CN1CCOCC1)n1cc(N3CCCC3)nc21 — lower, 87.5%
- O=Cc1c[nH]c2ccc(-c3csc4ccccc34)cc12 — lower, 42.8%
- N#C/C(=C\c1ccc2c(c1)OCO2)n1nnc2cc(F)c(F)cc21 — lower, 69.4%
- N#Cc1c(N2CCNCC2)nc2sc3cc(Cl)c(Cl)cc3n2c1=N — higher, 98.7%
- CN(C)c1ccc(-c2cc(-c3ccc(Nc4nc(Nc5ccc(Cl)cc5)nc(Nc5ccc(Cl)cc5)n4)cc3)no2)cc1 — lower, 63.6%
- CNc1ccc(NC)c2c1C(=O)c1ccccc1C2=O — lower, 87%
- NC(=N\N=C/c1ccccc1[N+](=O)[O-])/C(N)=N\N=C/c1ccccc1[N+](=O)[O-] — lower, 94%
- COc1cc(/C=C/C(=O)c2ccc(Nc3nc(Nc4ccc(F)cc4)nc(Nc4ccc(Cl)cc4)n3)cc2)cc(OC)c1OC — lower, 82.1%
- Cc1cc(NCc2cc(Nc3ccnc4cc(Cl)ccc34)ccc2F)nc(Cl)n1 — lower, 54.5%
- COc1cc(CCC[P+](c2ccccc2)(c2ccccc2)c2ccccc2)cc2c1OCO2 — lower, 92.3%
- CC(=O)C(C)Cc1cc2c(cc1C)C(C)(C)CCC2(C)C (stereo unspecified) — lower, 82.4%
- CCCCCc1nc2c(c3c1CCCC3)CCCC2 — lower, 77.6%

With C#Cc1cccc(NC(=O)c2ccc(NC(=O)CCl)cc2)c1 the growth was 10.7% [8.25 µM].
